Results published in PubChem BioAssay (NCI).
Where “and” joins values, the source holds several entries; their conditions need not be identical. Identical values can stand only once. The panel holds about 83,000 compounds, 20% with a hit somewhere; the sample as a whole holds those more often.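 Each cell line was grown in a 96-well plate and treated with one concentration of compound for 48 hours. Values below 10 were considered active.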 Calls of active or inactive are those of the source.

What was measured:
Assay in all cases: NCI-60 one-dose screen, 48 h (100 = growth as untreated, 0 = no growth, -100 = all killed)
DU-145 prostate = system: DU-145 prostate
K-562 leukemia = conditions: 10 µM unless noted
MALME-3M melanoma = system: MALME-3M melanoma
MDA-MB-231 breast = system: MDA-MB-231 breast
RXF 393 renal = system: RXF 393 renal
SF-268 CNS = system: SF-268 CNS
SF-295 CNS = system: SF-295 CNS
SF-539 CNS = system: SF-539 CNS
UACC-257 melanoma = system: UACC-257 melanoma
M14 melanoma = system: M14 melanoma
HCT-15 colon = system: HCT-15 colon
HT29 colon = system: HT29 colon
SNB-75 CNS = system: SNB-75 CNS
SNB-19 CNS = system: SNB-19 CNS
U251 CNS = system: U251 CNS
PC-3 prostate = system: PC-3 prostate
SK-MEL-5 melanoma = system: SK-MEL-5 melanoma
UACC-62 melanoma = system: UACC-62 melanoma
LOX IMVI melanoma = system: LOX IMVI melanoma
SK-MEL-28 melanoma = system: SK-MEL-28 melanoma

Measured: growth

Cc1cn(-c2cc(NC(=O)c3ccc(C)c(-n4cc(-c5cnc6cccnn56)nn4)c3)cc(C(F)(F)F)c2)cn1
inactive: DU-145 prostate; 10 µM unless noted 105% | MDA-MB-231 breast; 10 µM unless noted 24.7% | RXF 393 renal; 10 µM unless noted 98.1% | SF-268 CNS; 10 µM unless noted 112% | SF-295 CNS; 10 µM unless noted 93.8% | SF-539 CNS; 10 µM unless noted 77.7% | UACC-257 melanoma; 10 µM unless noted 22.4% | M14 melanoma; 10 µM unless noted 21.5% | HCT-15 colon; 10 µM unless noted 84.8% | SNB-75 CNS; 10 µM unless noted 122% | SNB-19 CNS; 10 µM unless noted 109% | U251 CNS; 10 µM unless noted 44.3% | PC-3 prostate; 10 µM unless noted 102% | SK-MEL-5 melanoma; 10 µM unless noted 53.9% | UACC-62 melanoma; 10 µM unless noted 11.3% | LOX IMVI melanoma; 10 µM unless noted 26.8% | SK-MEL-28 melanoma; 10 µM unless noted 23.5%
active: K-562 leukemia 4.65% | MALME-3M melanoma; 10 µM unless noted -12.3% | HT29 colon; 10 µM unless noted 7.41%

CC/C(=C(\c1ccc(O)cc1)c1ccc(OCCN(C)C(=O)CCOCCNC(=O)c2ccc3c(c2)CN([C@@H]2CCC(=O)NC2=O)C3=O)cc1)c1ccccc1
inactive: DU-145 prostate; 1 µM 105% | DU-145 prostate; 10 µM 109% | MALME-3M melanoma; 1 µM 78.4% | MALME-3M melanoma; 10 µM 52.5% | MDA-MB-231 breast; 1 µM 33.7% | MDA-MB-231 breast; 10 µM 21.8% | RXF 393 renal; 1 µM 102% | RXF 393 renal; 10 µM 90% | SF-268 CNS; 1 µM 89.3% | SF-268 CNS; 10 µM 100% | SF-295 CNS; 1 µM 96.2% | SF-295 CNS; 10 µM 93.2% | SF-539 CNS; 1 µM 94.6% | SF-539 CNS; 10 µM 88.9% | UACC-257 melanoma; 1 µM 101% | UACC-257 melanoma; 10 µM 88.3% | M14 melanoma; 1 µM 90.5% | M14 melanoma; 10 µM 92.8% | HCT-15 colon; 1 µM 110% | HCT-15 colon; 10 µM 103% | HT29 colon; 1 µM 95% | HT29 colon; 10 µM 89% | SNB-75 CNS; 1 µM 59% | SNB-75 CNS; 10 µM 64.2% | SNB-19 CNS; 1 µM 92.7% | SNB-19 CNS; 10 µM 90.1% | U251 CNS; 1 µM 95.3% | U251 CNS; 10 µM 92.6% | PC-3 prostate; 1 µM 54.2% | PC-3 prostate; 10 µM 52.9% | SK-MEL-5 melanoma; 1 µM 95.4% | SK-MEL-5 melanoma; 10 µM 87.9% | UACC-62 melanoma; 1 µM 95.9% | UACC-62 melanoma; 10 µM 95% | LOX IMVI melanoma; 1 µM 104% | LOX IMVI melanoma; 10 µM 94.4% | SK-MEL-28 melanoma; 1 µM 102% | SK-MEL-28 melanoma; 10 µM 102%

NC1(c2ccc(-c3ccc4ncnc(NCc5ccccc5)c4c3)cn2)COC1
inactive: DU-145 prostate; 10 µM unless noted 105% and 97.7% | K-562 leukemia 114% and 100% | MALME-3M melanoma; 10 µM unless noted 106% | MDA-MB-231 breast; 10 µM unless noted 105% and 106% | RXF 393 renal; 10 µM unless noted 103% and 101% | SF-268 CNS; 10 µM unless noted 111% and 113% | SF-295 CNS; 10 µM unless noted 102% and 101% | SF-539 CNS; 10 µM unless noted 101% and 104% | UACC-257 melanoma; 10 µM unless noted 120% and 109% | M14 melanoma; 10 µM unless noted 134% and 114% | HCT-15 colon; 10 µM unless noted 109% and 102% | HT29 colon; 10 µM unless noted 122% and 108% | SNB-75 CNS; 10 µM unless noted 115% and 103% | SNB-19 CNS; 10 µM unless noted 100% and 98.8% | U251 CNS; 10 µM unless noted 112% and 108% | PC-3 prostate; 10 µM unless noted 94.4% and 105% | SK-MEL-5 melanoma; 10 µM unless noted 101% and 107% | UACC-62 melanoma; 10 µM unless noted 104% and 94% | LOX IMVI melanoma; 10 µM unless noted 99% and 102% | SK-MEL-28 melanoma; 10 µM unless noted 104% and 107%

CC/C(=C(/c1ccc(O)cc1)c1ccc(OCCN(C)C(=O)CCOCCNC(=O)Cc2ccc3c(c2)CN([C@@H]2CCC(=O)NC2=O)C3=O)cc1)c1ccccc1
inactive: DU-145 prostate; 1 µM 109% | DU-145 prostate; 10 µM 101% | MALME-3M melanoma; 1 µM 42.7% | MALME-3M melanoma; 10 µM 13.3% | MDA-MB-231 breast; 1 µM 11% | RXF 393 renal; 1 µM 104% | RXF 393 renal; 10 µM 93.8% | SF-268 CNS; 1 µM 96.5% | SF-268 CNS; 10 µM 72.6% | SF-295 CNS; 1 µM 103% | SF-295 CNS; 10 µM 94.7% | SF-539 CNS; 1 µM 87.9% | SF-539 CNS; 10 µM 78.4% | UACC-257 melanoma; 1 µM 91% | UACC-257 melanoma; 10 µM 96.1% | M14 melanoma; 1 µM 92.2% | M14 melanoma; 10 µM 65% | HCT-15 colon; 1 µM 108% | HCT-15 colon; 10 µM 100% | HT29 colon; 1 µM 103% | HT29 colon; 10 µM 91.3% | SNB-75 CNS; 1 µM 57% | SNB-75 CNS; 10 µM 27.8% | SNB-19 CNS; 1 µM 75.9% | SNB-19 CNS; 10 µM 62.1% | PC-3 prostate; 1 µM 42.7% | PC-3 prostate; 10 µM 27.4% | SK-MEL-5 melanoma; 1 µM 97% | SK-MEL-5 melanoma; 10 µM 71.5% | UACC-62 melanoma; 1 µM 96.9% | UACC-62 melanoma; 10 µM 85.5% | LOX IMVI melanoma; 1 µM 99.2% | LOX IMVI melanoma; 10 µM 93.6% | SK-MEL-28 melanoma; 1 µM 101% | SK-MEL-28 melanoma; 10 µM 80.2%
active: MDA-MB-231 breast; 10 µM -5.68%

c1ccc(CSc2nnc(-c3ccc4nc(-c5ccccc5)[nH]c4c3)o2)cc1
inactive: DU-145 prostate; 10 µM unless noted 21.4% | K-562 leukemia 33.5% | SF-295 CNS; 10 µM unless noted 17.1% | UACC-257 melanoma; 10 µM unless noted 57.6% | M14 melanoma; 10 µM unless noted 41.5% | HCT-15 colon; 10 µM unless noted 12.7% | HT29 colon; 10 µM unless noted 42.5% | SNB-19 CNS; 10 µM unless noted 16.3% | PC-3 prostate; 10 µM unless noted 26.6% | SK-MEL-5 melanoma; 10 µM unless noted 29.4%
active: MALME-3M melanoma; 10 µM unless noted 7.77% | MDA-MB-231 breast; 10 µM unless noted -12.8% | RXF 393 renal; 10 µM unless noted -22.1% | SF-268 CNS; 10 µM unless noted 8.24% | SF-539 CNS; 10 µM unless noted -39.9% | SNB-75 CNS; 10 µM unless noted -51.4% | U251 CNS; 10 µM unless noted 4.61% | UACC-62 melanoma; 10 µM unless noted 5.19% | LOX IMVI melanoma; 10 µM unless noted -43.6% | SK-MEL-28 melanoma; 10 µM unless noted -4.76%

Cc1cnc2ccc(Oc3ccccc3-c3ccccc3)nn12
inactive: DU-145 prostate; 10 µM unless noted 115% | K-562 leukemia 101% | MALME-3M melanoma; 10 µM unless noted 100% | MDA-MB-231 breast; 10 µM unless noted 109% | RXF 393 renal; 10 µM unless noted 107% | SF-268 CNS; 10 µM unless noted 106% | SF-295 CNS; 10 µM unless noted 97.5% | SF-539 CNS; 10 µM unless noted 104% | UACC-257 melanoma; 10 µM unless noted 116% | M14 melanoma; 10 µM unless noted 99.6% | HCT-15 colon; 10 µM unless noted 103% | HT29 colon; 10 µM unless noted 108% | SNB-75 CNS; 10 µM unless noted 126% | SNB-19 CNS; 10 µM unless noted 99.7% | U251 CNS; 10 µM unless noted 100% | PC-3 prostate; 10 µM unless noted 105% | SK-MEL-5 melanoma; 10 µM unless noted 107% | UACC-62 melanoma; 10 µM unless noted 101% | LOX IMVI melanoma; 10 µM unless noted 97.9% | SK-MEL-28 melanoma; 10 µM unless noted 113%
